According to PubChem BioAssay AID1159580 (chemical genetic matrix, 2015):
“And” between values parts separate entries of the source, which are not always exact repeats. Identical values can stand only once. Screen size: about 5,500 compounds; about 2,000 (36%) were called active. Roughly 18% stayed inconclusive and do not appear here. No stated cut-off is given here; in the data, active means normalized growth mostly below about 0.91 (no sharp cut-off); inconclusive means no clear call, values can overlap the other calls; inactive means mostly above about 0.92. The list shows a part of the results.

Experiment: chemical genetic growth profiling, strain panel (AID 1159580);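 further: tested at 20 µM; growth read once vehicle control cultures reached saturation at 30 °C; 1 = growth at the plate median or of vehicle wells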
Conditions: S. cerevisiae deletion strains, growth OD

Measured: normalized growth

O=C(O)c1ccccc1-c1c2cc(Br)c(=O)cc-2oc2[c]([Hg])c(O)c(Br)cc12
inactive: locus YAL021C, strain ccr4, stronger effect = lower value 1.01 | locus YAL026C, strain drs2, stronger effect = lower value 1.04 | locus YAL030W, strain snc1, stronger effect = lower value 1.03 | locus YBL061C, strain skt5, stronger effect = lower value 1.04 | locus YBR009C, strain hhf1, stronger effect = lower value 1.03 | locus YBR023C, strain chs3, stronger effect = lower value 1.04 | locus YBR171W, strain sec66, stronger effect = lower value 1.06 | locus YBR229C, strain ROT2, stronger effect = lower value 0.972 | locus YBR231C, strain swc5, stronger effect = lower value 1.04 | locus YCL011C, strain gbp2, stronger effect = lower value 1.05 | locus YCL016C, strain dcc1, stronger effect = lower value 1.06 | locus YCL029C, strain bik1, stronger effect = lower value 0.996 | locus YCR088W, strain abp1, stronger effect = lower value 1.03 | locus YDL005C, strain med2, stronger effect = lower value 1.02 | locus YDL040C, strain nat1, stronger effect = lower value 1.05 | locus YDL074C, strain BRE1, stronger effect = lower value 0.866 | locus YDL101C, strain DUN1, stronger effect = lower value 0.936 | locus YDR001C, strain nth1, stronger effect = lower value 1.04 | locus YDR069C, strain doa4, stronger effect = lower value 1.02 | locus YDR101C, strain arx1, stronger effect = lower value 1.01 | locus YDR159W, strain sac3, stronger effect = lower value 1.05 | locus YDR195W, strain ref2 0.982 | locus YDR297W, strain sur2, stronger effect = lower value 1.04 | locus YDR334W, strain swr1, stronger effect = lower value 1.03 | locus YDR335W, strain msn5, stronger effect = lower value 1.03 | locus YDR392W, strain spt3, stronger effect = lower value 0.796 | locus YEL003W, strain gim4, stronger effect = lower value 1.02 | locus YEL037C, strain rad23, stronger effect = lower value 1.03 | locus YEL061C, strain CIN8 (second series), stronger effect = lower value 1.05 | locus YEL061C, strain CIN8, stronger effect = lower value 0.984 | locus YER015W, strain faa2, stronger effect = lower value 1.04 | locus YER016W, strain bim1, stronger effect = lower value 1.06 | locus YER111C, strain swi4, stronger effect = lower value 1.03 | locus YER155C, strain BEM2 (second series), stronger effect = lower value 1.03 | locus YER155C, strain BEM2, stronger effect = lower value 1.02 | locus YFR010W, strain ubp6, stronger effect = lower value 1.02 | locus YGL167C, strain pmr1, stronger effect = lower value 1.06 | locus YGL173C, strain kem1, stronger effect = lower value 0.973 | locus YGL227W, strain vid30, stronger effect = lower value 1.05 | locus YGL240W, strain doc1, stronger effect = lower value 1 | locus YGL253W, strain hxk2, stronger effect = lower value 1.02 | locus YHR027C, strain rpn1, stronger effect = lower value 1.01 | locus YHR129C, strain ARP1, stronger effect = lower value 0.939 | locus YHR142W, strain chs7, stronger effect = lower value 0.951 | locus YIR030C, strain dcg1, stronger effect = lower value 1 | locus YJL092W, strain hpr5, stronger effect = lower value 1.04 | locus YJL095W, strain BCK1 (second series), stronger effect = lower value 1.03 | locus YJL115W, strain asf1, stronger effect = lower value 1.03 | locus YJL129C, strain trk1, stronger effect = lower value 1.12 | locus YJL134W, strain LCB3, stronger effect = lower value 1.02 | locus YJL154C, strain vps35, stronger effect = lower value 1.04 | locus YJL164C, strain tpk1, stronger effect = lower value 1.01 | locus YJL166W, strain qcr8, stronger effect = lower value 1.02 | locus YJL187C, strain SWE1 (second series), stronger effect = lower value 0.955 | locus YJL187C, strain SWE1, stronger effect = lower value 1.01 | locus YJR043C, strain POL32, stronger effect = lower value 0.868 | locus YJR075W, strain HOC1, stronger effect = lower value 0.946
0.834 (inactive) and 0.144 (active): locus YJL095W, strain BCK1, stronger effect = lower value
active: locus YAL013W, strain DEP1, stronger effect = lower value 0.0843 | locus YBR021W, strain FUR4, stronger effect = lower value 0.61 | locus YBR279W, strain paf1, stronger effect = lower value 0.594 | locus YDL035C, strain GPR1, stronger effect = lower value 0.453 | locus YDL134C, strain PPH21, stronger effect = lower value 0.102 | locus YDL185W, strain tfp1, stronger effect = lower value 0.622 | locus YDL192W, strain arf1, stronger effect = lower value 0.0635 | locus YDR137W, strain rgp1, stronger effect = lower value 1.2 [resistant] | locus YDR150W, strain NUM1, stronger effect = lower value 0.732 | locus YDR162C, strain NBP2, stronger effect = lower value 0.736 | locus YDR318W, strain mcm21, stronger effect = lower value 0.07 | locus YDR388W, stronger effect = lower value 0.0603 | locus YDR502C, strain sam2, stronger effect = lower value 0.814 | locus YER110C, stronger effect = lower value 0.655 | locus YER167W, strain BCK2, stronger effect = lower value 0.0686 | locus YGL078C, strain dbp3, stronger effect = lower value 0.0613 | locus YGL086W, strain mad1, stronger effect = lower value 0.0593 | locus YGL248W, strain PDE1, stronger effect = lower value 0.0521 | locus YGR078C, strain PAC10, stronger effect = lower value 0.369 | locus YGR135W, strain pre9, stronger effect = lower value 0.0708 | locus YGR229C, strain SMI1, stronger effect = lower value 0.106 | locus YGR252W, strain gcn5, stronger effect = lower value 0.178 | locus YHR013C, strain ard1, stronger effect = lower value 0.121 | locus YHR030C, strain SLT2, stronger effect = lower value 0.146 and 0.163 | locus YHR079C, strain IRE1 (second series), stronger effect = lower value 0.884 | locus YHR079C, strain IRE1, stronger effect = lower value 0.406 | locus YHR094C, strain hxt1, stronger effect = lower value 0.0904 | locus YHR200W, strain rpn10, stronger effect = lower value 0.0659 | locus YIL066C, strain RNR3, stronger effect = lower value 0.0637 | locus YIL073C, strain SPO22, stronger effect = lower value 0.127 | locus YIL125W, strain kgd1, stronger effect = lower value 0.0621 | locus YJL168C, strain set2, stronger effect = lower value 0.0944 | locus YJR066W, strain TOR1, stronger effect = lower value 0.439
